Assay results: PubChem BioAssay (EPA / NIEHS)
Calls of active or inactive are those of the source. How the source made its calls: active means hit-call score of the fitted dose curve at least 0.9, where 1 is the maximum; inactive means score below 0.9.

read-out: flavin-containing dimethylaniline monooxygenases 3 (FMO3), FMO3 (gene 2328); assay: LTEA_HepaRG_FMO3: Life Technologies and Expression Analysis (LTEA) Assay for flavin-containing dimethylaniline monooxygenases 3 (FMO3) using HepaRG (AID 2283453); conditions: mRNA level, 48 h; actives raise or lower the signal;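 on AC50: differentiated human HepaRG liver cells in serum-free induction medium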
Summary of the method: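 Differentiated HepaRG cells in serum-free induction medium, exposed 48 h in duplicate to 8 half-log concentrations up to 100 uM in 0.5% DMSO. FMO3 mRNA by qRT-PCR, normalized to ACTB, GAPDH, POLR2A; bidirectional fit vs DMSO.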

| SMILES | AC50 | outcome |
| --- | --- | --- |
| CC(C)(C)c1csc(-c2cc3cc(OCc4ccccc4CC(=O)O)ccc3o2)n1 | 73.5 µM (active) | – |
| CC1=CC(=O)/C(=C(/C)O)C(=O)O1 | – | inactive |
| CC[C@@H]1C[C@H](N(Cc2cc(C(F)(F)F)cc(C(F)(F)F)c2)C(C)=O)c2cc(C(F)(F)F)ccc2N1C(=O)OC(C)C | – | inactive |
| CN(C[C@@H](CC[N+]12CCC(C3CCCCC3)(CC1)CC2)c1ccc(Cl)c(Cl)c1)C(=O)c1cc(C(F)(F)F)cc(C(F)(F)F)c1 | 50 µM (active) | – |
| O=C(O)c1ccccc1-n1cc(C(=O)O)c(=O)c2cc(Nc3c(F)cc(F)cc3Cl)c(Cl)cc21 | – | inactive |

read-out: Cytochrome P450 (CYP1A1), CYP1A1 (gene 1543); assay: LTEA_HepaRG_CYP1A1: Life Technologies and Expression Analysis (LTEA) Assay for Cytochrome P450 (CYP1A1) using HepaRG (AID 2283454); conditions: mRNA level, 48 h; actives raise or lower the signal
Summary of the method: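 Differentiated HepaRG cells in serum-free induction medium were exposed in duplicate for 48 h to eight half-log concentrations up to 100 uM in 0.5% DMSO. CYP1A1 mRNA was quantified by TaqMan qRT-PCR, normalized to ACTB, GAPDH and POLR2A.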

| SMILES | AC50 | outcome |
| --- | --- | --- |
| O=C=NCCCCCCN=C=O | 80.1 µM (active) | – |
| CCN(Cc1cccnc1)C(=O)c1cccc(Cl)c1[C@]1(C)C(=O)N(Cc2ccc(OC)cc2OC)c2ccc(Cl)cc21 | – | inactive |
| O=C(O)c1ccccc1C(=O)OCc1ccccc1 | 21.4 µM (active) | – |
| CCOC(=O)O[C@H](C)OC(=O)c1ccc2c(c1)cc(C(=O)NC1CCN(C(C)C)CC1)n2Cc1cc(-c2ccc(Cl)s2)on1 | 65.2 µM (active) | – |
| CCCCCc1ccc(N)cc1 | 28.8 µM (active) | – |
| CN(C)C(=O)C1(N2CCCCC2)CCN(CC[C@@]2(c3ccc(Cl)c(Cl)c3)CN(C(=O)c3ccccc3)CCO2)CC1 | 24.7 µM (active) | – |
| CC1(C)NC(=O)N(c2ccc([N+](=O)[O-])c(C(F)(F)F)c2)C1=O | – | inactive |
| CCN(Cc1cccc(S(=O)(=O)O)c1)c1ccc(C(=C2C=CC(=[N+](CC)Cc3cccc(S(=O)(=O)O)c3)C=C2)c2ccccc2S(=O)(=O)[O-])cc1 | 32.2 µM (active) | – |
